From the supplement of paper PMC9492666 come the findings set out here.

Counter-ions that a name gives are not always drawn.
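Also: viability read out with the CCK-8 kit in 96-well plates, screening a set of 303 compounds acting on lipid metabolism targets.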

The subject of this assay is HCC1937. Put plainly: relative cell viability, compound alone, vs DMSO (fraction of DMSO control); higher = less growth inhibition. The settings on record: 72 h.
Regarding `COc1ccc(C(=O)/C=C/c2ccccc2)cc1` [4'-Methoxychalcone], the relative cell viability is 0.73. Turning to `CN(C)C(=O)Nc1cccc(-c2ccc(N(C)C)cc2)c1` [Atglistatin], the relative cell viability was found to be 0.661. With `Cc1nc2c([nH]1)c(=O)n(C)c(=O)n2Cc1ccco1` [Furafylline], the relative cell viability is 0.721. Under `COc1ccc(-c2cc(=O)c3c(O)c(OC)c(O)cc3o2)cc1OC` [Eupatilin] stands 0.622; under `C=C(C)[C@@H]1CC[C@]2(CO)CC[C@]3(C)[C@H](CC[C@@H]4[C@@]5(C)CC[C@H](O)C(C)(C)[C@@H]5CC[C@]43C)[C@@H]12` [Betulin], 0.886.

For the compound `COC(=O)c1sccc1S(=O)(=O)Nc1ccc(Nc2ccccc2)cc1OC`, the relative cell viability stood at 0.795.

`CC(C)[C@H]1CC[C@H](C(=O)N[C@H](Cc2ccccc2)C(=O)O)CC1` [Nateglinide] displayed a relative cell viability of 0.682. Compound `CN(C)CCOC(=O)COc1ccc(Cl)cc1` [Meclofenoxate hydrochloride] displayed a relative cell viability of 0.782.

For `O=C(Nc1cccnc1)N1CCC(Cc2cccc(Oc3ccc(C(F)(F)F)cn3)c2)CC1`, the relative cell viability is 1.14.

Turning to `CCCCCC=CC(=O)CCc1ccc(O)c(OC)c1` [6-Shogaol], the relative cell viability worked out at 0.937. Take `CC(C)CCC[C@@H](C)[C@H]1CC[C@H]2[C@@H]3CCC4=CC(=NO)CC[C@]4(C)[C@H]3CC[C@]12C` [Olesoxime]: the relative cell viability was determined as 0.978. In the case of `NC(CO)C(=O)O` (racemic) [DL-Serine], the relative cell viability was 0.683. Consider `O=C(O)Cc1cccc(OCCCN(Cc2cccc(C(F)(F)F)c2Cl)CC(c2ccccc2)c2ccccc2)c1`, for which the relative cell viability is 0.78. Compound `O=C(O)C(=O)Nc1sc2c(c1C(=O)O)CCNC2` had a relative cell viability of 1.01.

With `Cc1coc2c1C(=O)C(=O)c1c-2ccc2c(C)cccc12` [Tanshinone I], the relative cell viability turned out to be 0.287. In turn, `Cc1cc(C)c(S(=O)(=O)Nc2cccc(C(F)(F)F)c2)c(C)c1` returned a relative cell viability of 1.12. `CC(=O)Nc1nc(C)c(S(=O)(=O)Nc2ccc(C(O)(C(F)(F)F)C(F)(F)F)cc2)s1` showed a relative cell viability of 1.29.

As to `O=S(=O)(O)c1ccc2cc(N=Nc3cc(S(=O)(=O)O)c4cccnc4c3O)ccc2c1`, the relative cell viability was 0.987. With `CCN(CC)c1ccc(C=NNC(=O)c2ccncc2)c(O)c1` the figure was 0.4. Compound `CC(C)OC(=O)C(C(=O)OC(C)C)=C1SC=CS1` [Malotilate] gave a relative cell viability of 0.686.

Regarding `O=C(c1ccc(-c2nc3ccc(F)cc3o2)cc1)N1CCN(C(=O)C2(O)CC2)CC1`, the relative cell viability is 0.831. With `Cc1nc2ccc(C(=O)N3CCC4(CC3)CC(=O)c3c(cnn3C(C)C)C4)cc2[nH]1` the figure was 0.71. Take `O=C(O)CCCc1cc2cc(Cl)ccc2n1S(=O)(=O)c1ccc2ncsc2c1` [Lanifibranor]: the relative cell viability amounted to 0.754. Compound `C=C[C@H]1CN2CC[C@H]1C[C@@H]2[C@@H](O)c1ccnc2ccc(OC)cc12` [Quinidine sulfate] yielded a relative cell viability of 0.803.

For the compound `CC1(N)CCN(c2cnc(-c3cccc(Cl)c3Cl)c(N)n2)CC1` [SHP099 hydrochloride], the relative cell viability is 0.768. The compound `CC(C)[C@H](N=C(NS(=O)(=O)c1ccc(Cl)cc1)N1C[C@H](c2ccccc2)C(c2ccc(Cl)cc2)=N1)C(N)=O` had a relative cell viability of 0.87. For `Cn1c2cc([S+](C)[O-])sc2c2cnn(Cc3cccc(N)c3)c(=O)c21` (centres undefined), the relative cell viability is 0.688. For `CC(=O)Oc1cc(C(F)(F)F)ccc1C(=O)O` [Triflusal], the relative cell viability was determined as 1.1.

The compound `O=c1c(O[C@@H]2O[C@H](CO)[C@@H](O)[C@H](O)[C@H]2O)c(-c2ccc(O)cc2)oc2cc(O)cc(O)c12` [Astragalin] registered a relative cell viability of 0.937.

In the case of `COC(=O)/C=C/c1cccc(N(Cc2ccc(-c3ccc(N(C)C)cc3)cc2)C(=O)C2CCCCC2)c1` [Fexaramine], the relative cell viability was 0.805. Take `O=C(O)c1c[nH]c2cc(Cl)c(-c3ccc(C4(O)CCC4)cc3)cc12`: the relative cell viability worked out at 0.958. `O=C(/C=C/c1ccc(/C=C/C(=O)Nc2ccc(C3=NCCN3)cc2)cc1)Nc1ccc(C2=NCCN2)cc1` yielded a relative cell viability of 0.772. Under `CCC(CC)CC1(C(=O)Nc2ccccc2SC(=O)C(C)C)CCCCC1` [Dalcetrapib] stands 1.35. In the case of `CS(=O)(=O)c1ccc(-c2nnc(/C=C/c3nnc(-c4ccc(C#N)cc4)o3)n2-c2ccccc2Cl)nc1`, the relative cell viability amounted to 1.07.

The compound `CC(C)(Oc1ccc(CCNC(=O)c2ccc(Cl)cc2)cc1)C(=O)O` [Bezafibrate] showed a relative cell viability of 0.628. Compound `CC1(C)CC[C@]2(C(=O)O[C@@H]3O[C@H](CO)[C@@H](O)[C@H](O)[C@H]3O)CC[C@]3(C)C(=CC[C@@H]4[C@@]5(C)CC[C@H](O[C@@H]6O[C@H](C(=O)O)[C@@H](O)[C@H](O)[C@H]6O)C(C)(C)[C@@H]5CC[C@]43C)[C@@H]2C1` [Chikusetsusaponin IVa] gave a relative cell viability of 1.02. As to `CCN(CC)C(=O)N1CCN(C)CC1` [Diethylcarbamazine citrate], the relative cell viability came to 0.699. As to `CC(C)(C)NC(=O)[C@H]1CC[C@H]2[C@@H]3CC[C@H]4NC(=O)C=C[C@]4(C)[C@H]3CC[C@]12C` [Finasteride], the relative cell viability came out at 1.17. The compound `N=C(N)NC(=N)NCCc1ccccc1` [Phenformin hydrochloride] showed a relative cell viability of 0.76.
